According to the supplement of paper PMC7261846:
± gives the uncertainty stated by the source.

System: Candida albicans SNY425 biofilm
Assay: biofilm OD600 with compound plus antifungal (OD600 (absorbance)); higher = more biofilm remaining
Conditions: assay detail: sustained inhibition (compound + antifungal during 90-min adherence and 24-h growth)

First: CCC[C@@]1(CCc2ccccc2)CC(O)=C([C@H](CC)c2cccc(NS(=O)(=O)c3ccc(C(F)(F)F)cn3)c2)C(=O)O1 [tipranavir] + CC[C@H](C)C[C@H](C)CCCCCCCCC(=O)N[C@H]1C[C@@H](O)[C@@H](NCCN)NC(=O)[C@@H]2[C@@H](O)CCN2C(=O)[C@H]([C@H](O)CCN)NC(=O)[C@H]([C@H](O)[C@@H](O)c2ccc(O)cc2)NC(=O)[C@@H]2C[C@@H](O)CN2C(=O)[C@H]([C@@H](C)O)NC1=O [caspofungin] (first compound 12.5 µM)
Second: O=C(NCCCCN1CCOCC1)c1cc2ccccc2o1 + C[C@@H]1[C@H](O)[C@@H](C)/C=C/C=C/C=C/C=C/C=C/C=C/C=C/[C@H](O[C@@H]2O[C@H](C)[C@@H](O)[C@H](N)[C@@H]2O)C[C@@H]2O[C@](O)(C[C@@H](O)C[C@@H](O)[C@H](O)CC[C@@H](O)C[C@@H](O)CC(=O)O[C@H]1C)C[C@H](O)[C@H]2C(=O)O [amphotericin B] (first compound 12.5 µM)
The “biofilm OD600” value of the first is lower: 0.192 ± 0.0071 for the first, 0.216 ± 0.013 for the second.

Going from O=C[C@@H]1CCCN1C(=O)[C@@H]1CCCN1C(=O)OCc1ccccc1 [Z-Prolyl-prolinal] + OC(Cn1cncn1)(Cn1cncn1)c1ccc(F)cc1F [fluconazole] (first compound 12.5 µM) to N[C@H](C(=O)O)[C@@H]1CC(Cl)=NO1 [Acivicin] + CC[C@H](C)C[C@H](C)CCCCCCCCC(=O)N[C@H]1C[C@@H](O)[C@@H](NCCN)NC(=O)[C@@H]2[C@@H](O)CCN2C(=O)[C@H]([C@H](O)CCN)NC(=O)[C@H]([C@H](O)[C@@H](O)c2ccc(O)cc2)NC(=O)[C@@H]2C[C@@H](O)CN2C(=O)[C@H]([C@@H](C)O)NC1=O [caspofungin] (first compound 4 µM), the “biofilm OD600” value rises from 0.0978 ± 0.0091 to 0.163 ± 0.0049.
